For assay [1], the system named is Zika virus NS2B-NS3 protease (linked construct). The assay is described as follows: Primary screen NINDS Rhodamine qHTS for Zika virus inhibitors (AID 1347160). Further: nearly all actives have a fitted effect of over 55% in size. Further: potency means the concentration at half of the fitted maximal effect. On activity change, negative = inhibition: on the % scale 0 is the no-effect control and ±100 the full control effect. Put shortly:
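Enzyme (25 nM, linked NS2B-NS3) was preincubated 15 min with compound in 10 mM Tris-HCl pH 8.0, 0.01% Tween 20. Rhodamine110 substrate (1.5 microM) was then added and fluorescence read at start and after 15 min.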

The test system of assay [2] is Zika virus NS2B-NS3 protease (unlinked complex). The assay is described as follows: Primary screen GU Rhodamine qHTS for Zika virus inhibitors: Unlinked NS2B-NS3 protease assay (AID 1347159). Further: on the % scale 0 is the no-effect control and ±100 the full control effect; nearly all actives have a fitted effect of over 60% in size. The method in brief: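 Enzyme 25 nM in Tris-HCl pH 8.0 + 0.01% Tween 20; compounds up to 114 microM, 15 min RT dark; + Rhod110 substrate 1.5 microM; read t0 and 15 min; delta fluorescence → % inhibition → 4-parameter Hill fit.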

Assay [3] is described as follows: qHTS to identify inhibitors of the type 1 interferon - major histocompatibility complex class I in skeletal muscle: primary screen against the NCATS Mechanism Interrogation Plate v5.0 (MIPE) Libary (AID 1347411). Further: nearly all actives have a fitted effect of over 65% in size. Further: potency means the concentration at half of the fitted maximal effect.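 On activity change, negative = inhibition: plate controls were vehicle for no effect and reference inhibitor for full effect.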 The method in brief: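 HLA-B HiBit myoblasts, dexamethasone-free medium + 4 ng/ml IFN-b, 24 h compound, 11-pt 1:3 from 46 uM final. Readout: Nano-Glo HiBiT lytic luminescence after 10 min lysis, RT.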

SMILES strings stand for the structures. Results filed as inconclusive are left out. A number with no mark means an inactive call. The source made the active and inactive calls. The call rests on the fitted dose curve; in most records, active means well fitted inhibition curve with a large enough effect; inconclusive means small, poorly fitted or top-dose-only effect; inactive means no such curve, though single readings can be large or run the other way.

For the compound `Cc1cn2c(-c3cn[nH]c3)cnc2c(Nc2ccc(C(=O)N3CCNCC3)cc2F)n1`, the Potency result in assay [1] was “inactive”.

On to `Cc1nc(Nc2n[nH]c3c2CN(C(=O)N[C@H](CN(C)C)c2ccccc2)C3(C)C)c2sccc2n1`, for which the Potency result in assay [2] and in assay [1] was “inactive” in each case. In addition, the Potency in assay [3] is 0.0523 µM (active).

`CN(C1CCc2c(c3ccccc3n2CC(=O)O)C1)S(=O)(=O)c1ccc(F)cc1` (configuration not stated): in assay [1], the Potency entry is “inactive”.

As to `Cn1c(CNc2ccc(C(=N)N)cc2)nc2cc(C(=O)N(CCC(=O)O)c3ccccn3)ccc21`, the Potency entry in assay [2] and in assay [1] was “inactive” throughout. In assay [3], the activity change, negative = inhibition is 5.59% [at 0.314 µM].

Regarding `O=C(Cc1ccc(-c2ccc(OCCN3CCOCC3)cc2)cn1)NCc1ccccc1`, in assay [1], the Potency entry is “inactive”.

With `O=C(c1ccc(Nc2nccc(-c3cc4ccccc4s3)n2)cc1)N1CCC(N2CCCC2)CC1`, the Potency result in assay [2] and in assay [1] was “inactive” throughout. In assay [3], the Potency was 5.23 µM (active).

As for `CN(C)CC(C)(C)CNc1nn2c(-c3ccccc3)nnc2cc1C1CCC1`, the Potency result in assay [2], in assay [1] and in assay [3] was “inactive” in each case.

On to `COc1cc2c(Oc3ccc4[nH]c(C)cc4c3F)ncnc2cc1OCCCN1CCCC1`, for which the Potency entry in assay [2] and in assay [1] was “inactive” each time. The Potency in assay [3] is 20.8 µM (active).

Consider `COc1cc(C(=O)N2CCC(N3CCN(C)CC3)CC2)ccc1Nc1ncc2c(n1)N(C)c1ccccc1C(=O)N2C`, for which the Potency result in assay [2] and in assay [1] was “inactive” in each case. The Potency in assay [3] is 23.4 µM (active).

Regarding `Cc1ccc2nc(NC(=O)CSc3nc4c(c(=O)n3-c3ccccc3)SCC4)sc2c1`, the Potency result in assay [1] and in assay [3] was “inactive” throughout.

Turning to `CC[C@@]1(O)C(=O)OCc2c1cc1n(c2=O)Cc2cc3cc(O)ccc3nc2-1`, the Potency in assay [1] was 20 µM (active); in assay [3], 3.3 µM (active).

Turning to `COc1ccc(OC)c(-c2nnc3ccc(-c4ccc(OC)c(O[C@@H]5CCOC5)c4)nn23)c1`, the Potency result in assay [1] and in assay [3] was “inactive” each time.

These data come from PubChem BioAssay (NCATS).
